This is a sample that favours compounds with a hit; in the whole collection about 4% have one here.
Gli-Sufu block: antagonists of Gli-Sufu signaling | Sufu-KO-LIGHT fibroblasts, Gli luciferase reporter luminescence | inhibition, % at 5 µM | 0.74% of 340,000 active | AID 588413;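 active means inhibition above about 55%, limit read from the data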;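 further: 0% = DMSO-treated cells and 100% = wells with medium but no cells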
Jurkat NFkB inh: inhibitors of the PMA/ionomycin-induced NF-kB reporter in Jurkat cells; 0.53% of 330,000 active; inhibition, % at 4 µM; AID 435003; PMA/ionomycin-induced NF-kB luciferase reporter, luminescence; in the data active means inhibition above about 50%
697 NFkB inh: inhibitors of the PMA/ionomycin-induced NF-kB reporter in 697 B cells; 697 B-cell NF-kB luciferase reporter, 16 h; inhibition, % at 4 µM; 0.33% of 330,000 active; in the data active means inhibition above about 35%
Mdm2-MdmX inh: disrupts the human Mdm2-MdmX interaction; AID 485346; O15151+Q00987; 3% of 330,000 active; inhibition, % at 8 µM; SaOS-2 split-luciferase Mdm2/MdmX complementation, luminescence;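 active means inhibition of at least 50% at 8 µM in the primary screen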
Target sequence (O15151 whole entry, looked up): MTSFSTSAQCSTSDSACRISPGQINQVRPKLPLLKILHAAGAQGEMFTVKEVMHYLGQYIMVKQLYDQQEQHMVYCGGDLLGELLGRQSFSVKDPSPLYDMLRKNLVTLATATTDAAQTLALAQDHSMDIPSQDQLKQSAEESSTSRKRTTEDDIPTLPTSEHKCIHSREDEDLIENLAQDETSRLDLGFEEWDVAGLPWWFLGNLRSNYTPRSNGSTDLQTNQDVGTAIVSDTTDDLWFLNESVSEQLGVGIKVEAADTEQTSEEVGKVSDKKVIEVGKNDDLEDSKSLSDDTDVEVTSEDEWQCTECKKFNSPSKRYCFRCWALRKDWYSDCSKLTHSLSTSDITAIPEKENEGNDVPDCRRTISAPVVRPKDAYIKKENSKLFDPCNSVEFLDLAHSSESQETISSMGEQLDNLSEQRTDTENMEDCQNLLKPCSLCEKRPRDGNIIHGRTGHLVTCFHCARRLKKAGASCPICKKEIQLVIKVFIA
Target sequence (Q00987 whole entry, looked up): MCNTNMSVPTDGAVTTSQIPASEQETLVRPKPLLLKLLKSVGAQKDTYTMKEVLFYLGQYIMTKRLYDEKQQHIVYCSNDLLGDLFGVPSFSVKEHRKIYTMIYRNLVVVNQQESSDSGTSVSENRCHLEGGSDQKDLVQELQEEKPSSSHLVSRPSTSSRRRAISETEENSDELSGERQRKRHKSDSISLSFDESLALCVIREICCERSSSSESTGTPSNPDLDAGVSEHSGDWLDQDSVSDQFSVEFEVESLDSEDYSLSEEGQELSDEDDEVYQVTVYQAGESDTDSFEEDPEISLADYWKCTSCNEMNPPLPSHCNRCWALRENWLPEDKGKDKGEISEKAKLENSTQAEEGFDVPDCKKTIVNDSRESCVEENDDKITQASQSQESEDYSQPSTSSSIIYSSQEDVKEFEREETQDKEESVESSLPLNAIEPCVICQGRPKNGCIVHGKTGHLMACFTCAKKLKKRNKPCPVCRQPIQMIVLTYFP
Beta cell apopt: blocks beta cell apoptosis. 0.8% of 300,000 active. protection from apoptosis, % (test concentration not listed). INS-1E cytokine-induced death, ATP luminescence, 48 h; percent of positive-control rescue, neutral wells zero;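 active means Every replicate reaches about 75%, or at least half do and their mean reaches it too, limit read from the data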;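 further: 0% = cytokine-treated negative control wells and 100% = positive control rescue; higher means more ATP so stronger rescue from cytokine killing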
Mdm2-MdmX conf: confirmation of human Mdm2/MdmX interaction inhibitors. shares compounds with Mdm2-MdmX inh. Mdm2-MdmX binding, luminescent assay. inhibition, % at 8 µM. 55% of 10,000 active. AID 489028; in the data active means inhibition above about 40%
FLuc counter: inhibits full-length luciferase, flagging false Mdm2/MdmX hits | shares compounds with Mdm2-MdmX inh | 77% of 6,200 active | SaOS-2 full-length luciferase counterscreen, luminescence | inhibition, % at 8 µM | AID 504607;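 active means mean inhibition at 8 µM reaching about 37%, which flags the compound as non-specific, limit read from the data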;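 further: p53-null SaOS-2 cells with luciferase driven by a doxycycline-inducible promoter; compound on cells about two nights before reading with doxycycline added after day one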
* = called active by the depositor; . = no result shown.

SMILES	Gli-Sufu block	Jurkat NFkB inh	697 NFkB inh	Mdm2-MdmX inh	Beta cell apopt	Mdm2-MdmX conf	FLuc counter
CC1C/C(=C/c2ccco2)C(=O)/C(=C/c2ccco2)C1 (centres undefined)	.	10	-15	-1	.	.	.
O=C(NCCNC(=O)c1ccccc1)c1ccccc1	0	-2	-12	-4	-4	.	.
COc1nnc(-c2ccc(N3CCCCC3)c(NC(=O)C3CCCCC3)c2)c2ccccc12	3	19	15	90*	79*	29	.
O=C(CCCN1C(=O)c2cccc3cccc(c23)C1=O)Nc1nccs1	2	-11	14	-15	-2	.	.
Nc1nonc1-n1nnc(C(=O)N/N=C/c2ccc(Cl)cc2Cl)c1CN1CCCCC1	-4	-6	11	10	1	.	.
C=CC(=O)Nc1cccc(Oc2ccnc3[nH]ccc23)c1	-13	.	.	.	.	.	.
CC(C)(C)c1ccc(S(=O)(=O)NCC(=O)Nc2ccc(-c3nc4ccccc4s3)cc2)cc1	-18	-31	-157	-9	-1	.	.
CN1C(=O)c2cccc3c(S(=O)(=O)Nc4ccccn4)ccc1c23	-5	-12	27	56*	-6	41*	79*
COc1ccc(C/C(N)=N/n2cnnc2)cc1	0	9	10	-8	0	.	.
CC(/C=N/NC(=O)c1cccc([N+](=O)[O-])c1)=C\c1ccccc1	-27	-36	-24	74*	0	-30	.
O=C(CCl)NCc1c(Cl)cccc1-n1cccc1	4	-2	14	56*	10	41*	36
N#C/C(=C\c1ccc([N+](=O)[O-])o1)c1nc2ccccc2[nH]1	17	25	-6	97*	100*	70*	61*
O=C(c1cc(C2CC2)on1)N1CCN(C(c2ccccc2)c2ccccc2)CC1	15	-2	-8	-11	9	.	.
O=C(CNC(=O)c1ccc(Br)o1)Nc1cccc(S(=O)(=O)N2CCOCC2)c1	4	17	10	23	1	.	.
Cc1ccc(S(=O)(=O)N2C(=O)/C(=C3\SC(=S)NC3=O)c3ccccc32)cc1	.	8	13	51*	5	37	82*
COc1cc(/C=N/NC(=O)c2ccc(CSc3nncn3C)cc2)cc(OC)c1O	1	2	-5	18	3	.	.
CN(Cc1ccccc1)C(=O)C1CCCN1S(=O)(=O)c1ccc(Cl)cc1 (centres undefined)	6	12	18	-18	-12	.	.
NS(=O)(=O)c1ccc(CCNC(=O)COC(=O)/C=C/c2cc(Br)ccc2F)cc1	-31	-2	-1	30	-4	.	.
Cc1ccccc1/C=C/C(=O)c1ccc([N+](=O)[O-])o1	7	4	8	100*	122*	86*	55*
Cc1cc(C)c(O)c(-c2cc(C(=O)Nc3c(C)n(C)n(-c4ccccc4)c3=O)[nH]n2)c1	13	4	12	13	5	.	.
COc1ccc(NC(=O)Cn2c3ccccc3c3nc4n(c(=O)c32)CCS4)cc1	1	-7	14	70*	14	12	.
COc1ccc2c(c1OC)C(=O)N1c3ccccc3C(=O)N(c3ccc(F)cc3)C21 (centres undefined)	4	40	13	57*	4	44*	89*
CCOc1ccc(CNC(=O)Cn2nc(C)n3nc(-c4ccccc4)cc3c2=O)cc1	10	8	0	97*	-4	15	.
O=C(NC(=S)Nc1cc(-c2nc3ccccc3[nH]2)ccc1Cl)c1ccc2c(c1)OCO2	.	4	-77	101*	89*	71*	70*
CCOC(=O)c1ccc(NC(=S)N2CCN(C(=O)C3CCCO3)CC2)cc1 (centres undefined)	-6	3	15	4	-5	.	.
SMILES	Gli-Sufu block	Jurkat NFkB inh	697 NFkB inh	Mdm2-MdmX inh	Beta cell apopt	Mdm2-MdmX conf	FLuc counter
Cc1cccc(/C=C/C(=O)c2ccc([N+](=O)[O-])o2)c1	-7	38	-9	100*	117*	100*	53*
C[C@@H]1NC(=O)N(c2ccc(F)cc2)C1=O	6	5	-11	-1	-3	.	.
COc1ccc(-c2nc(-c3ccc4c(c3)OCO4)[nH]c2-c2ccc(OC)cc2)cc1	3	6	-24	67*	33	25	.
CCCCCCc1cc2cc(S(=O)(=O)c3ccc(F)cc3)c(=O)oc2cc1O	4	-6	8	57*	3	51*	85*
Cc1c(NC(=O)c2ccc(C(C)(C)C)cc2)cccc1[N+](=O)[O-]	-48	-56	-9	-74	10	.	.
COC(=O)c1c(NC(=O)/C=C/C(=O)O)sc(C)c1-c1ccc(C)c(C)c1	-4	9	3	53*	4	22	.
Cc1c(C#N)c(NC(=O)CCl)n(Cc2cccs2)c1C	28	14	28	94*	6	76*	38*
COc1cc2c3nnc(-c4ccc(F)cc4)c-3cn(Cc3ccc(C)cc3)c2cc1OC	12	6	-25	78*	8	72*	68*
NS(=O)(=O)c1ccc(CCNc2nc3c(-c4cccc(F)c4)nnn3c3ccccc23)cc1	4	22	17	67*	19	31	.
Cc1cc(C)c(C)c(S(=O)(=O)N2CCC(C(=O)N3CCCCCCC3)CC2)c1C	9	15	17	26	0	.	.
Cc1nc2c3cc(F)ccc3n(Cc3ccccc3F)c2s1	-10	15	-7	59*	-2	45*	78*
CC(C)(C)OC(=O)N[C@H](C(=O)OC(C)(C)C)c1ccc(C(F)(F)F)cc1	0	7	6	18	-3	.	.
COc1ccc(CNC(=O)CCc2c(C)nc3cc(-c4ccccc4OC)nn3c2C)cc1	8	12	3	18	-1	.	.
Cc1cc2oc(=O)cc(C)c2cc1NC(=O)CCC(=O)O	-3	-3	2	29	2	.	.
CC(=O)c1cccc(NC(=O)COC(=O)c2n[nH]c3ccccc23)c1	6	2	14	-37	-3	.	.
O=C(Nc1nnc(-c2ccc3c(c2)CCCC3)o1)c1ccccc1	-1	-5	-40	57*	7	66*	47*
COCCNc1nc2c(-c3cccc(C(F)(F)F)c3)nnn2c2ccccc12	1	-6	3	40	1	.	.

Source: PubChem
